PubChem BioAssay (NCATS)
“And” between values parts separate entries of the source, which are not always exact repeats. Equal entries are not always repeated. Values without a mark were called inactive. The source made the active and inactive calls. Unless noted, calls come from the whole dose curve.

How the values were obtained:
[1] = target: Androgen receptor (Homo sapiens) (UniProt P10275); test: qHTS assay for small molecule agonists of androgen receptor signaling (AID 588515; active = well fitted curve in the direction sought with a large enough effect in the signal ratio, with a control signal flat; inconclusive = small, poorly fitted or top-dose-only effect, or effect the other way, or a change in a side signal; inactive = no such curve, though single readings can be large or run the other way; the % refers to the signal ratio; note: potency is the fitted concentration of half-maximal effect; for activation: % is set by controls: 0 for no effect and ±100 for the full control effect); conditions: AR-UAS-bla HEK293, beta-lactamase ratio, agonist 16 h; activation: stronger effect = higher value
Sequence of Androgen receptor (Homo sapiens) (P10275 whole entry, looked up): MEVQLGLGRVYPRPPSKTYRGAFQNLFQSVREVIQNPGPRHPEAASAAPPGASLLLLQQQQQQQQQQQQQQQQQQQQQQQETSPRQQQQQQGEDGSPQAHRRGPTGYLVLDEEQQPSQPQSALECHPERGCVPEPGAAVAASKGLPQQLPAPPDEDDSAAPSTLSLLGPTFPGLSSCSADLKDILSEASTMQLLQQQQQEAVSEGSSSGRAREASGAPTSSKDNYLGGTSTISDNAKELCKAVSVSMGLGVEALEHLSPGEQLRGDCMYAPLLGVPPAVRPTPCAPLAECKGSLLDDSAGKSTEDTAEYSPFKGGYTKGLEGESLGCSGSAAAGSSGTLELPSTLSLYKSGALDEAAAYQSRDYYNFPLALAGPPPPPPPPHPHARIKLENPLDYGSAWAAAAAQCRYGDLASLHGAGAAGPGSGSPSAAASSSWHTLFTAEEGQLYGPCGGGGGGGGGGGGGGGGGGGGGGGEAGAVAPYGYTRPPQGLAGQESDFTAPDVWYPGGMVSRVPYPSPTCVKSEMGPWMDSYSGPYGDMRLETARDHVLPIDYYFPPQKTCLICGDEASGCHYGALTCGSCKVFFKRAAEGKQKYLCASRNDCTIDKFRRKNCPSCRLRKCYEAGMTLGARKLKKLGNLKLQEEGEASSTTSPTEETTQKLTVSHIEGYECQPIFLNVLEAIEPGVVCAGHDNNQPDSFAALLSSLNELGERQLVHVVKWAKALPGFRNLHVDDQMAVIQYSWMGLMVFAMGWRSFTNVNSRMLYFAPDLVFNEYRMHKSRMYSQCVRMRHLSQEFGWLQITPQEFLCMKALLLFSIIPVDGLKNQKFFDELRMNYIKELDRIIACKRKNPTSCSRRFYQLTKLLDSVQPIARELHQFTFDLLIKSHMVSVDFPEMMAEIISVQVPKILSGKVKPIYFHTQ
Method in brief: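 Stimulation of an AR-responsive β-lactamase reporter in GripTite HEK293 cells was measured after 16 h compound exposure at 37 °C, via CCF4 fluorescence after 2 h RT. EC50 from Hill fits, normalized to R1881 at 30 nM.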

[2] = target: Androgen receptor (Homo sapiens) (UniProt P10275); test: qHTS assay for small molecule antagonists of androgen receptor signaling (AID 588516; active = well fitted curve in the direction sought with a large enough effect in the signal ratio, with a control signal flat, not every such curve was filed as active; inconclusive = small, poorly fitted or top-dose-only effect, or effect the other way, or a change in a side signal; inactive = no such curve, though single readings can be large or run the other way; the % refers to the signal ratio; note: % is set by controls: 0 for no effect and ±100 for the full control effect)
Method in brief: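 Compounds tested in titration against 10 nM R1881 in AR-responsive bla reporter HEK 293 cells; CCF4 fluorescence (460/530 nm) after 16 h exposure gave IC50 and efficacy.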

[3] = target: Ubiquitin carboxyl-terminal hydrolase 1 (Homo sapiens) (UniProt O94782); test: Inhibitors of USP1/UAF1: Pilot qHTS (AID 504865; active = well fitted inhibition curve with a large enough effect; inconclusive = small, poorly fitted or top-dose-only effect;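 note: rhodamine fluorescence freed from ubiquitin-rhodamine substrate followed over time; top concentration of the series differs between compounds; % is set by controls: 0 for no effect and ±100 for the full control effect; nearly all actives have a fitted effect of over 35% in size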)
Sequence of Ubiquitin carboxyl-terminal hydrolase 1 (Homo sapiens) (O94782 whole entry, looked up): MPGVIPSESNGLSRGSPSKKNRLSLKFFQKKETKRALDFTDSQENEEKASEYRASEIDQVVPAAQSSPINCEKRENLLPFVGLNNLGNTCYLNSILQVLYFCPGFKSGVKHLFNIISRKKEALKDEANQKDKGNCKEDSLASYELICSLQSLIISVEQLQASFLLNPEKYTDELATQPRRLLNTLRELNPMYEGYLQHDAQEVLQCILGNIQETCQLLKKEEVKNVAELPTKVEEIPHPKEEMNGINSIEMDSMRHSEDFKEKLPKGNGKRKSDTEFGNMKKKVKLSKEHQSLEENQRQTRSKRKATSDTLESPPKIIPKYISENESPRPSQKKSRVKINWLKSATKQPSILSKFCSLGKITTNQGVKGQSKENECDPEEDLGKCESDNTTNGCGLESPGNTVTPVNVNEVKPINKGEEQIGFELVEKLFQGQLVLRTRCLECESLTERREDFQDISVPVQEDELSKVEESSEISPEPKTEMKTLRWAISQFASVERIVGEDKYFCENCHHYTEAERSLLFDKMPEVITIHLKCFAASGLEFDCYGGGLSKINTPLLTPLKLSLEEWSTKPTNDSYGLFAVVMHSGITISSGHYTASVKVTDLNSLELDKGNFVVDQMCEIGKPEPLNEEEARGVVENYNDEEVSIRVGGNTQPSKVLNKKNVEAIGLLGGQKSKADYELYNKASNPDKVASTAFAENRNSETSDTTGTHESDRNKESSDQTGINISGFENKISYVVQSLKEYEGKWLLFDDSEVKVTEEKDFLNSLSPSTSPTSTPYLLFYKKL
Method in brief: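 Enzyme-free wells gave the negative control, while test wells held 1nM USP1/UAF1 preincubated with compound for 15 min at room temperature. Ub-Rho at 150nM final started the reaction, and fluorescence at 480/540 nm was recorded kinetically.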

[4] = target: Estrogen receptor (Homo sapiens) (UniProt P03372); test: qHTS assay for small molecule antagonists of estrogen receptor alpha signaling (AID 588513; active = well fitted curve in the direction sought with a large enough effect in the signal ratio, with a control signal flat, not every such curve was filed as active; inconclusive = small, poorly fitted or top-dose-only effect, or effect the other way, or a change in a side signal; inactive = no such curve, though single readings can be large or run the other way; the % refers to the signal ratio; note: potency is the fitted concentration of half-maximal effect)
Sequence of Estrogen receptor (Homo sapiens) (P03372 whole entry, looked up): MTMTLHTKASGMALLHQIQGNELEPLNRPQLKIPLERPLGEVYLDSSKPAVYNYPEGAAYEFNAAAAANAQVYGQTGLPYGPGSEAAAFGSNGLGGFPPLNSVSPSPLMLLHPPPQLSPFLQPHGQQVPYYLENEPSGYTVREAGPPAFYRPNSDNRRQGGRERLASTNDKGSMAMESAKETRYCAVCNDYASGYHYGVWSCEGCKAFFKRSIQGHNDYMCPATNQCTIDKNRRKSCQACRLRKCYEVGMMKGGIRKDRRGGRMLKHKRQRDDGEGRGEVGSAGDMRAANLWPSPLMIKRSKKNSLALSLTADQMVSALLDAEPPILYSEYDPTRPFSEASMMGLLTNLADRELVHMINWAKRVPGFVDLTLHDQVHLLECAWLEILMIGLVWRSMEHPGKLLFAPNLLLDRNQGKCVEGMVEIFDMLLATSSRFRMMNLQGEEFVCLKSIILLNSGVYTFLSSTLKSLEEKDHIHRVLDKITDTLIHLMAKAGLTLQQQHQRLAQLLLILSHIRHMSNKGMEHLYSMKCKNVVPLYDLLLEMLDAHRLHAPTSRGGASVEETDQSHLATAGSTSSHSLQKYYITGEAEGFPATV
Method in brief: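 Antagonist-mode qHTS in ER-alpha-UAS-bla HEK 293 cells: compound titration, 0.5nM estradiol for 18 h, CCF4 fluorescence, Hill-derived IC50.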

[5] = target: Bile acid receptor (Homo sapiens) (UniProt Q96RI1); test: qHTS assay for small molecule agonists of farnesoid X receptor signaling (AID 588527); conditions: HEK293T FXR-UAS-bla, beta-lactamase ratio, 16 h; stronger effect = higher value;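 note: series mostly up to about 77 µM; 0% = vehicle basal and 100% = reference agonist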
Sequence of Bile acid receptor (Homo sapiens) (Q96RI1 whole entry, looked up): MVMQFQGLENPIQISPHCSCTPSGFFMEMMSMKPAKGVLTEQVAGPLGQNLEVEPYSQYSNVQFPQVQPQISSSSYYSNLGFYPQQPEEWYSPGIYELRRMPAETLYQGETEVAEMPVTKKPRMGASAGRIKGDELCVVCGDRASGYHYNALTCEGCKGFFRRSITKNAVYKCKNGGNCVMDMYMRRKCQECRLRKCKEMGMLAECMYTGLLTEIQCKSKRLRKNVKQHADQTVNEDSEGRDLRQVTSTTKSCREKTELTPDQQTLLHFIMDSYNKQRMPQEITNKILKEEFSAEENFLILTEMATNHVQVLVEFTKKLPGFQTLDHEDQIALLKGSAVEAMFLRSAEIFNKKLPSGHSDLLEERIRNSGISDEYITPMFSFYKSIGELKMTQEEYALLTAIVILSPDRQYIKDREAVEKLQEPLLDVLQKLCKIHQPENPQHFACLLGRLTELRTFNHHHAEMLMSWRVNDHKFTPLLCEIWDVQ
Method in brief: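 FXR-UAS-bla HEK293T cells (10% dialyzed FBS) preincubated 5-7 h at 37 C, then compounds at up to 92 uM for 16 h at 37 C. CCF4 beta-lactamase read-out after 2 h RT. Normalized to chenodeoxycholic acid (100 uM) and DMSO; Hill fit gave EC50 and efficacy.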

[6] = target: Bile acid receptor (Homo sapiens) (UniProt Q96RI1); test: qHTS assay for small molecule antagonists of farnesoid X receptor signaling (AID 588526); note: potency is the fitted concentration of half-maximal effect
Method in brief: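 Beta-lactamase reporter antagonist mode: HEK293T FXR-UAS-bla cells, titrated compound, CDCA stimulation, 16 h 37 C, CCF4 dye 2 h RT. Data normalized to CDCA 50 uM and DMSO; Hill-fit IC50.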

[7] = target: DNA dC->dU-editing enzyme APOBEC-3G (Homo sapiens) (UniProt Q9HC16); test: qHTS for inhibitors of Vif-A3G interactions: Validation (AID 588379; active = well fitted inhibition curve with a large enough effect; inconclusive = small, poorly fitted or top-dose-only effect; note: 0% is about no effect)
Sequence of DNA dC->dU-editing enzyme APOBEC-3G (Homo sapiens) (Q9HC16 whole entry, looked up): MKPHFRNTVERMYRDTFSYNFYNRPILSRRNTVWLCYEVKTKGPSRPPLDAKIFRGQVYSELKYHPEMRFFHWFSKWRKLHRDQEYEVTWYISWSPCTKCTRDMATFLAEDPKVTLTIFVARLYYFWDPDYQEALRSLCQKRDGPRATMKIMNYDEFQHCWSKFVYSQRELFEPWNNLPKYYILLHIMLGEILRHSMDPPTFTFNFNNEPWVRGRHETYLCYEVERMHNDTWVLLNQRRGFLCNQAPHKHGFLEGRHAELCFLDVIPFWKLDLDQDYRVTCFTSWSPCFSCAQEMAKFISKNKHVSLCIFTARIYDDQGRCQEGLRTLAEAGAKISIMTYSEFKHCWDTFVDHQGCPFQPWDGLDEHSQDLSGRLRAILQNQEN
Method in brief: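 Yellow fluorescence (Ex 488, Em 500-530) of Vif-coexpressing HeLa A3G-eYFP cells, scanned by Acumen cytometer, reports blocked A3G degradation. Cells plated at 700/well overnight at 37 deg C before compound addition, then a further overnight compound incubation at 37 deg C.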

## COP(=S)(OC)Oc1ccc(Sc2ccc(OP(=S)(OC)OC)cc2)cc1
[1]
  activation: -10.3%
[2]
  outcome: inactive

## O=c1n(Cl)c(=O)n(Cl)c(=O)n1Cl
[3]
  Potency: inactive
[4]
  Potency: inactive

## CC(O)COc1ccccc1 (stereo not given)
[5]
  activation: -2.72%

## C[C@H]1C(=O)O[C@@H]2CCN3CC=C(COC(=O)[C@](C)(O)[C@]1(C)O)[C@H]23
[4]
  Potency: inactive
[6]
  Potency: inactive
[5]
  activation: 2.9%

## Oc1ccc2[nH]cc(CCCCN3CC=C(c4ccccc4)CC3)c2c1
[7]
  outcome: inactive

## N#Cc1nn(-c2c(Cl)cc(C(F)(F)F)cc2Cl)c(N)c1S(=O)C(F)(F)F (stereo not given)
[5]
  activation: 6.05%

## CCOP(=S)(OCC)O/N=C(\C#N)c1ccccc1
[5]
  activation: 8.69%

## O=C1NCN(c2ccccc2)C12CCN(CCCOc1ccc(F)cc1)CC2
[3]
  Potency: inactive
[7]
  outcome: inactive

## COc1ccc2cc3[n+](cc2c1OC)CCc1cc2c(cc1-3)OCO2
[5]
  activation: -1.09%

## CCC(=O)O[C@H]1CC[C@H]2[C@@H]3CCC4=CC(=O)CC[C@]4(C)[C@H]3CC[C@]12C
[1]
  Potency: 0.0089 µM (active)

## CN(C)c1ccc(C(=C2C=CC(=[N+](C)C)C=C2)c2ccc(N(C)C)cc2)cc1
[5]
  activation: -3.58% and -3.47%

## O=C(NC(=O)c1c(F)cccc1F)Nc1cc(Cl)c(OC(F)(F)C(F)C(F)(F)F)cc1Cl (stereo not given)
[4]
  Potency: inactive
[1]
  activation: -6.9%
[2]
  outcome: inactive
[6]
  Potency: inactive
[5]
  activation: -0.875%

## O=C(Nc1ccc(Cl)cc1)Nc1ccc(Cl)c(Cl)c1
[5]
  activation: 1.41%

## Cc1ccc(O)cc1
[5]
  activation: -0.678%

## Oc1c(Cl)cc(Cl)cc1Sc1cc(Cl)cc(Cl)c1O
[5]
  activation: -0.242%

## CC/C(=C(/CC)c1ccc(O)cc1)c1ccc(O)cc1
[5]
  activation: 2% and 5.54%

## CCCCCCCCCCCC[N+](C)(C)CCOc1ccccc1
[4]
  Potency: 12.6 µM [inconclusive] (active)

## O=c1ccc2ccccc2o1
[5]
  activation: 2.18% and -1.67%

## c1ccc2[nH]c(-c3cscn3)nc2c1
[5]
  activation: -0.341% and 3.24%

## O=C1c2cccc(O)c2C(=O)c2c(O)cccc21
[5]
  activation: -5%

## CCOc1ccccc1C(N)=O
[5]
  activation: -0.664%

## Cc1cc(C(C)(C)C)c(O)c(C(C)(C)C)c1
[5]
  activation: 9.91% and 2.64%

## COCC(=O)N(c1c(C)cccc1C)C(C)C(=O)OC (stereo not given)
[4]
  Potency: inactive
[6]
  Potency: inactive
[5]
  activation: 3.52%

## O=C1C(c2[nH]c3ccccc3c2O)=Nc2ccccc21
[5]
  activation: 0.121%

## COP(=O)(OC)OC=C(Cl)Cl
[4]
  Potency: inactive

## CCN(CC)C(=O)c1cccc(C)c1
[5]
  activation: 0.006% and -2.52%

## C[C@@H]1C[C@@H]([C@H](O)CC2CC(=O)NC(=O)C2)C(=O)[C@@H](C)C1
[7]
  outcome: inactive
[6]
  Potency: inactive
[5]
  activation: 0.176% and -1.82% and 1.78%

## Oc1ccc(Cl)cc1Cc1cc(Cl)ccc1O
[4]
  Potency: 44.7 µM [inconclusive] (active)
[2]
  outcome: inactive
[6]
  Potency: 7.94 µM (active)
[5]
  activation: 1.29%

## Oc1c(Br)cc(Br)cc1Br
[4]
  Potency: inactive

## Cc1c(N(C)C)c(=O)n(-c2ccccc2)n1C
[5]
  activation: -2.31%

## CN(C)C(=S)SC(=S)N(C)C
[5]
  activation: 1.4%

## CN(C)C(=S)SSC(=S)N(C)C
[4]
  Potency: inactive
[5]
  activation: 3.15%

## CCOc1ccc(NC(C)=O)cc1
[5]
  activation: 0.406% and 4.82%

## CCNc1nc(Cl)nc(NCC)n1
[3]
  Potency: inactive
[6]
  Potency: inactive
[5]
  activation: -2%

## CN1[C@@H]2CC[C@H]1CC(OC(=O)c1cc(Cl)cc(Cl)c1)C2 (stereo not given in full)
[7]
  outcome: inactive

## O=C(OCc1ccccc1)c1ccc(O)cc1
[5]
  activation: 1.11%

## CCN(CC)CCOc1ccc(/C(=C(\Cl)c2ccccc2)c2ccccc2)cc1
[5]
  activation: 1.52%

## CNC(=O)Oc1cccc2ccccc12
[4]
  Potency: inactive
[6]
  Potency: inactive
[5]
  activation: -1.5%

## CC[n+]1c(-c2ccccc2)c2cc(N)ccc2c2ccc(N)cc21
[5]
  activation: 9.69%
